DT40 TDP1 no CPT – qHTS for Inhibitors of human tyrosyl-DNA phosphodiesterase 1 (TDP1): qHTS in cells in absence of CPT. hit rate 15% among 420,000. DT40 Tdp1-/- hTDP1 cells, no CPT, ATP luminescence, 48 h. Potency, µM (doses to about 46.2 µM), usual class: inhibitors; further: nearly all actives have a fitted effect of over 55% in size
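Chicken DT40 Tdp1-/- cells complemented with human TDP1, screened without camptothecin (DMSO vehicle only), 400 cells/well. Compounds pin-transferred, cells incubated at 37 °C for at least 48 hr. Growth read as ATP-dependent luminescence (CellTiter-Glo, 30 min at RT).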
HT1080 IDH1KD tx – kills HT-1080 cells with IDH1 knockdown. HT-1080 IDH1 knockdown viability, ATP luminescence, 48 h. AID 686971. Potency, µM (highest dose often 46.1 µM), hits mostly cytotoxic. hit rate 2% among 360,000
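Cytotoxicity counter-line: IDH1KD HT-1080, 48 h, CellTiter-Glo. Curves classed by r2, magnitude and activity.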
HT1080-NT tox – kills 2HG-producing HT-1080-NT fibrosarcoma cells; AID 686970; HT-1080-NT fibrosarcoma viability, CellTiter-Glo ATP luminescence, 48 h; hit rate 1.6% among 360,000; Potency, µM (doses to about 46.1 µM), usual class: cytotoxic;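 further: NT is the 2HG producing partner of a matched IDH1 knockdown line; nearly all actives have a fitted effect of over 55% in size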
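Viability of the 2HG-overproducing fibrosarcoma line after 48 hours of compound exposure at 37 degrees C was determined by luminescence with CellTiter-Glo, and concentration-effect curves were then fitted and categorized.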
DT40 TDP1 CPT – DT40-hTDP1 cell growth loss with CPT. Potency, µM (top dose mostly 46.2 µM), actives largely listed as inhibitors. hit rate 12% among 420,000. chicken DT40 Tdp1-/-;hTDP1 cells + 20 nM CPT, ATP luminescence, 48 h. AID 686979; further: nearly all actives have a fitted effect of over 55% in size
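Cell growth measured by CellTiter-Glo luminescence after a minimum 48 h, 37 C compound exposure with 20 nM CPT in Tdp1-knockout DT40 cells stably expressing hTDP1, seeded 400/well; qHTS titration format.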
IL1B secr inh – blocks inflammasome-driven IL-1 beta release; THP-1 LPS/ATP IL-1B secretion, AlphaLISA, 16 h; hits give low values; activity change, % at 57.5 µM; hit rate 4.7% among 360,000; AID 743279; in the data active means activity change below about -50%; inconclusive means mostly about -30% to -49%
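THP-1 cells pretreated 1 hr with compounds (up to 57.5 uM final), then stimulated with LPS (250 ng/mL final) plus ATP (1.25 mM final); secreted IL-1B measured by AlphaLISA after 16 hr, decreased signal indicating inhibition.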
Large screens that a line does not name were inactive. Most compounds without a hit are left out; they make up all but 19% or so of the library. Unless noted, the call rests on the fitted dose curve; in most records, active means well fitted curve in the direction sought with a large enough effect; inconclusive means small, poorly fitted or top-dose-only effect, or another doubt; inactive means no such curve, though single readings can be large; an effect the other way counts as inactive or inconclusive.

COc1ccccc1C(=O)Nc1nc2ccccc2s1	DT40 TDP1 no CPT 10µM, HT1080 IDH1KD tx 21µM, HT1080-NT tox 26µM, DT40 TDP1 CPT 16µM
CCOC(=O)N1CCC(N(CCCOC)C(=O)Nc2cccc(OC)c2)CC1	DT40 TDP1 no CPT inconclusive, DT40 TDP1 CPT inconclusive
O=c1c2c([nH]c3ccccc13)CCCC2	DT40 TDP1 no CPT 8.2µM, DT40 TDP1 CPT inconclusive
COc1ccc(-c2cc(C(=O)NCCc3ccc(OC)c(OC)c3)c3ccccc3n2)cc1	DT40 TDP1 no CPT 12µM, DT40 TDP1 CPT 18µM (no result: HT1080 IDH1KD tx, HT1080-NT tox, IL1B secr inh)
O=C(O)CCN1CCc2ccccc2C1c1ccncc1 (configuration not stated)	none
COCCNC(=O)CCc1c(C)n(C)c2cc(-c3cc(OC)c(OC)c(OC)c3)nn2c1=O	none (no result: HT1080 IDH1KD tx, HT1080-NT tox, IL1B secr inh)
CCn1c2ccccc2c2nnc(SCC(=O)c3ccccc3)nc21	DT40 TDP1 no CPT inconclusive, DT40 TDP1 CPT inconclusive
CCn1cc2nc(SCc3cc(C)ccc3C)n(Cc3ccc(C)cc3)c(=O)c2n1	DT40 TDP1 CPT 16µM (no result: HT1080 IDH1KD tx, HT1080-NT tox, IL1B secr inh)
Cc1ccc(CSc2nc3c(c(=O)[nH]2)C(c2cccc(F)c2F)CC(=O)N3)cc1 (configuration not stated)	DT40 TDP1 no CPT inconclusive, DT40 TDP1 CPT 15µM (no result: HT1080 IDH1KD tx, HT1080-NT tox, IL1B secr inh)
O=C(O)C1CCC(NSc2ccccc2[N+](=O)[O-])CC1 (configuration not stated)	DT40 TDP1 no CPT 2.6µM, DT40 TDP1 CPT 2.9µM
O=C(Nc1cccnc1)c1ccc(COc2ccccc2Cl)o1	DT40 TDP1 no CPT 21µM, HT1080 IDH1KD tx 21µM, HT1080-NT tox inconclusive, DT40 TDP1 CPT 18µM
COc1cccc(CN2CCNC(=O)C2CC(=O)N(C)CCC2CCOCC2)c1OC (configuration not stated)	DT40 TDP1 no CPT inconclusive
Cc1ccc(NC(=O)CSc2nc(O)c(Cc3ccccc3)c(=O)n2-c2ccccc2)cc1	none
COc1ccccc1NC(=O)C1=C(C)Nc2nc(SCc3cc(C)ccc3C)nn2C1c1ccccc1 (configuration not stated)	DT40 TDP1 CPT 12µM (no result: HT1080 IDH1KD tx, HT1080-NT tox, IL1B secr inh)
CCOC(=O)CNC(=O)CSc1nc(Cc2ccccc2)nc2ccccc12	DT40 TDP1 CPT inconclusive
COc1ccc2c(CCNC(=O)/C=C/c3ccc(OC)c(OC)c3)c[nH]c2c1	DT40 TDP1 no CPT 18µM, DT40 TDP1 CPT inconclusive
COc1ccc(CNC(=O)CN2CCN(S(=O)(=O)c3ccccc3)CC2)cc1	none
Cc1cccc(NC(=O)c2ccccc2NC(=O)c2ccccc2)n1	DT40 TDP1 no CPT 18.4µM, DT40 TDP1 CPT inconclusive
CCOc1ccc(C(=O)c2oc3ccccc3c2NC(=O)c2cc(=O)c3ccc(C)cc3o2)cc1	none (no result: HT1080 IDH1KD tx, HT1080-NT tox, IL1B secr inh)
C[C@H](CO)N1C[C@H](C)[C@@H](CN(C)Cc2ccc(C(=O)O)cc2)Oc2c(NS(=O)(=O)c3cn(C)cn3)cccc2C1=O	none
CCCCN1C(Nc2ccccc2)=NC[C@@H]1CC(C)C	DT40 TDP1 no CPT inconclusive, DT40 TDP1 CPT inconclusive
Cc1ccc(CNC(=O)COC(=O)c2cccc(S(=O)(=O)N3CCCCC3)c2)cc1	none
CC(C)(C)C1CCc2[nH]c3ccccc3c(=O)c2C1 (configuration not stated)	DT40 TDP1 no CPT 21µM, DT40 TDP1 CPT 23µM
COc1ccccc1N1CCN(/N=C/C(Cl)=C/c2ccccc2)CC1	DT40 TDP1 no CPT 16µM, DT40 TDP1 CPT 26µM, IL1B secr inh inconclusive
CCn1c(O)c(N=NC(=S)NCC2CCCO2)c2ccccc21 (configuration not stated)	DT40 TDP1 no CPT 9.2µM, DT40 TDP1 CPT 13µM
COc1ccccc1-c1cc(NC=O)c2ncc(-c3cccc(C(C)=O)c3)n2c1	DT40 TDP1 no CPT 7.3µM, HT1080 IDH1KD tx inconclusive, HT1080-NT tox inconclusive, DT40 TDP1 CPT 6.5µM
O=C(CSc1ncc(-c2ccc(F)cc2)n1Cc1ccco1)Nc1nccs1	DT40 TDP1 no CPT 21µM, DT40 TDP1 CPT inconclusive
CCCCC(Sc1nc2cc3c(cc2c(=O)n1CCCC(=O)NCc1ccc(OC)cc1)OCO3)C(=O)OCC (configuration not stated)	DT40 TDP1 no CPT 4.6µM, DT40 TDP1 CPT 4.6µM (no result: HT1080 IDH1KD tx, HT1080-NT tox, IL1B secr inh)
O=C(CNC(=O)c1ccccc1)OCC(=O)c1ccc2ccccc2c1	none (no result: HT1080 IDH1KD tx, HT1080-NT tox, IL1B secr inh)
Clc1ccccc1CSC1=NCCN1	none
CC(C)CN(C(=O)CN(C)C(=O)c1ccco1)c1c(N)n(CC(C)C)c(=O)[nH]c1=O	none
COCC(=O)N1CCC2(CC1)CCN(C(=O)Nc1cccc(F)c1)CC2	none (no result: HT1080 IDH1KD tx, HT1080-NT tox, IL1B secr inh)
O=C(CNC(=O)c1ccc(Br)cc1)c1ccccc1	IL1B secr inh -65
FC(F)(F)c1ccccc1-n1c(CN2CCCCC2)n[nH]c1=S	none
COc1cc(OC)cc(C(C(=O)NC2CCCCC2)N(C(=O)c2ccno2)c2ccccc2)c1 (configuration not stated)	none
O=C(c1cscn1)N1CCOc2ccc(CN3CCC(Oc4cccnc4)CC3)cc2C1	DT40 TDP1 no CPT 0.291µM, DT40 TDP1 CPT inconclusive (no result: HT1080 IDH1KD tx, HT1080-NT tox, IL1B secr inh)
O=C(Oc1c(CN2CCOCC2)cc(Cl)c2cccnc12)c1cccs1	DT40 TDP1 no CPT 4.6µM, HT1080 IDH1KD tx 3.7µM, HT1080-NT tox 2.9µM, DT40 TDP1 CPT 4.1µM, IL1B secr inh -58
Cc1ccc(Cl)c(OCC(=O)Nc2cc(S(=O)(=O)N3CCOCC3)ccc2N2CCCC2)c1	DT40 TDP1 CPT 16µM, IL1B secr inh -59
CN(C)CCNC(=O)c1cccc(-c2cnc3c(NC=O)cc(/C=C/c4ccccc4)cn23)c1	DT40 TDP1 no CPT 5.2µM, HT1080 IDH1KD tx inconclusive, HT1080-NT tox inconclusive, DT40 TDP1 CPT 3.7µM
Cc1nn(C)c(C(=O)Nc2ccc(Br)cc2F)c1Br	none
COc1ccccc1-n1cc(-c2ccccc2)[nH]c1=S	DT40 TDP1 no CPT inconclusive
COc1ccccc1CC(=O)Nc1ncc(C)s1	DT40 TDP1 no CPT 16µM, DT40 TDP1 CPT inconclusive
CC(=O)N1CCC(C(=O)N2c3ccccc3N=C(c3ccc4c(c3)OCO4)C2C(=O)Nc2c(C)cccc2C)CC1 (configuration not stated)	DT40 TDP1 no CPT inconclusive, DT40 TDP1 CPT inconclusive
O=[N+]([O-])c1ccccc1Nc1cccc(F)c1	none
CCc1ccc(NC(=O)CCc2ccc(CC)o2)cc1	none
OC[C@@H]1CN(Cc2ccc(-c3ccccc3)cc2)C[C@H](n2cnc3c(NCc4ccco4)ncnc32)O1	DT40 TDP1 no CPT 9.2µM, HT1080 IDH1KD tx 18µM, HT1080-NT tox 21µM, DT40 TDP1 CPT 9.2µM
COc1cc(C(=O)OCC(=O)N2CCOCC2)c([N+](=O)[O-])cc1OC	none
O=C(Nc1ccc(NC(=O)c2ccccc2)c2ccccc12)c1ccccc1	HT1080-NT tox inconclusive
